Values without a mark were called inactive. For some of these results: Results with a measured potency or affinity are listed apart. Active and inactive are the calls of the source. Unless noted, how the calls were made is not given here.
Columns and labels:
[1] = antimalarial activity against Dd2 strain (AID 2302;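 active means growth inhibition above 50% at the single 2 µM test dose, taken to imply half-maximal potency below 2 µM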;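 further: 0% = DMSO untreated growth and 100% = chloroquine plus artemisinin killed control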); settings: P. falciparum Dd2 in RBCs, LDH growth readout, 72 h; at 2 µM; active compounds read high
[2] = human hepatoma cell viability loss – ATP luminescence, cytotoxicity control for P. falciparum antimalarial project, primary screen (AID 2303;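 active means inhibition above 50%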;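 further: 0% = DMSO wells and 100% = digitonin-killed cells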); settings: HepG2 viability, 24-48 h, at 10 µM, active compounds read high
[3] = molecular target: L-lactate dehydrogenase (Plasmodium falciparum (isolate CDC / Honduras)) (UniProt Q27743); assay: PfLDH activity inhibition – cell lysate, 3D7 strain, counter-screen for P. falciparum growth inhibition project (AID 2304);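 further: 0% = vehicle and 100% = reference inhibitor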; settings: P. falciparum 3D7 crude extract, LDH APAD/NBT absorbance; at 2 µM; active compounds read high
L-lactate dehydrogenase (Plasmodium falciparum (isolate CDC / Honduras)), sequence (Q27743 whole entry, looked up): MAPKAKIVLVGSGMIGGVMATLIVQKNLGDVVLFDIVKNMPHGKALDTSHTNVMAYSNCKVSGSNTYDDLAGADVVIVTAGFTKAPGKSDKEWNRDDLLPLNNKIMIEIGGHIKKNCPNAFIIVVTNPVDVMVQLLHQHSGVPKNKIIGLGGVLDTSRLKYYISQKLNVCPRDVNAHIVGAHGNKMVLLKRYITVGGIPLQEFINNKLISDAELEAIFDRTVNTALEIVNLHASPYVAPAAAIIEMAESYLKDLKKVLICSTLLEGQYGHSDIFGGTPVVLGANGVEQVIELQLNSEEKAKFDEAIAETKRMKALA

[4] = inhibition of 3D7 malaria parasite growth – strain 3D7 (AID 2306);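 further: 0% = DMSO wells and 100% = chloroquine plus artemisinin control wells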; settings: P. falciparum 3D7 erythrocytic growth, LDH absorbance, 72 h; at 2 µM; active compounds read high
[5] = molecular target: Plasmodium falciparum protein kinase 6 (PK6, PF3D7_1337100) (UniProt Q8IDW1); assay: PfPK6 kinase inhibitors, biochemical, TCAMS library (AID 1159586); settings: recombinant PfPK6, Kinase-Glo ATP depletion luminescence
Plasmodium falciparum protein kinase 6 (PK6, PF3D7_1337100), sequence (Q8IDW1 1-305): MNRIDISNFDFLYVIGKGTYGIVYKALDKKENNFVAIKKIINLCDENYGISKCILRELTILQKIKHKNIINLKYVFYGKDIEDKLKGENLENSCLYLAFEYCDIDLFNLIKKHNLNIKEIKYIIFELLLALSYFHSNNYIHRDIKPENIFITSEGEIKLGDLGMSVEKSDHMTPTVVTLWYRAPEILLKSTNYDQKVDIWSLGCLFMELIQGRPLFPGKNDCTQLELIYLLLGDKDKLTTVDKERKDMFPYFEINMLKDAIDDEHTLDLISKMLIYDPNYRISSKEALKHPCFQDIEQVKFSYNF

[6] = molecular target: Protein kinase 7 (PK7), Plasmodium falciparum 3D7 (PF3D7_0213400) (UniProt Q7YTF7); assay: inhibition of Plasmodium PK7 catalytic activity – biochemical, TCAMS antimalarial set, Kinase-Glo luminescence (AID 1159587); settings: recombinant PfPK7, Kinase-Glo ATP depletion luminescence
Protein kinase 7 (PK7), Plasmodium falciparum 3D7 (PF3D7_0213400), sequence (Q7YTF7 1-343): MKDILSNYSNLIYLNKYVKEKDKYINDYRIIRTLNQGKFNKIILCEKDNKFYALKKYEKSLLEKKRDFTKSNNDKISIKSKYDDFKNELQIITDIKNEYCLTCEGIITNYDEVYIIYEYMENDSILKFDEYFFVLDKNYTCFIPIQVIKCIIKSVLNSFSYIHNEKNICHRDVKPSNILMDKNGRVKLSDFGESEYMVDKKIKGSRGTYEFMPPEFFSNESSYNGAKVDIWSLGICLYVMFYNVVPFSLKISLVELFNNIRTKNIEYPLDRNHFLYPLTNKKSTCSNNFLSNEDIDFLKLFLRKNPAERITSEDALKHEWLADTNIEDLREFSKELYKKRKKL

[7] = molecular target: Calcium-dependent protein kinase 4 (Plasmodium falciparum (isolate 3D7)) (UniProt Q8IBS5); assay: PfCDPK4 kinase inhibitors, biochemical, TCAMS library (AID 1159588; cut-off not given, nearly all actives have IC50 up to about 0.91 µM); settings: recombinant PfCDPK4, Kinase-Glo ATP depletion luminescence
Calcium-dependent protein kinase 4 (Plasmodium falciparum (isolate 3D7)), sequence (Q8IBS5 whole entry, looked up): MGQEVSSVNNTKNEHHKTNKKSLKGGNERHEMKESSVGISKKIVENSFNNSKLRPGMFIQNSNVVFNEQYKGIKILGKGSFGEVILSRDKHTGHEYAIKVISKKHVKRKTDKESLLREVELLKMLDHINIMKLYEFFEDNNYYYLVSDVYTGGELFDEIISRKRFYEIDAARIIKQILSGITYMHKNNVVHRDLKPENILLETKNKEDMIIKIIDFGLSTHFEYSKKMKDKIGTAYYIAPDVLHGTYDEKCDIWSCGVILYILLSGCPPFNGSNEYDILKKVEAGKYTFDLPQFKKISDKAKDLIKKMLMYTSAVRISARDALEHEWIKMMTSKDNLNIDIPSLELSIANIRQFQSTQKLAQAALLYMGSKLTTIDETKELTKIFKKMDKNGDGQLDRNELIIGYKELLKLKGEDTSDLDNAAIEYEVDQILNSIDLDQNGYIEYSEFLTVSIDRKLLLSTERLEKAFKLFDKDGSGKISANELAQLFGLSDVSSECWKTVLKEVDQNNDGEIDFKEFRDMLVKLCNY

Row | Compound | growth inhibition [1] | inhibition [2] | inhibition [3] [%] | growth inhibition [4] | outcome [5] | outcome [6] | outcome [7]
1 | Cc1csc(-c2ncc(OC[C@@H](N)Cc3ccccc3)cc2-c2ccc3n[nH]c(C)c3c2)c1 | 35% | 48% | 4 | 98% (active) | inactive | inactive | –
2 | CCn1c(-c2nonc2N)nc2c(-c3cccc(NC(=O)Nc4ccc5c(c4)CCC5)c3)ncc(OCCCN)c21 | 94% (active) | 26% | -2 | 99% (active) | inactive | inactive | –
3 | Cc1cccc(Nc2nc(N[C@@H]3CCCNC3)nc3cc[nH]c(=O)c23)c1 | 98% (active) | 55% (active) | 1 | 99% (active) | inactive | inactive | –
4 | Oc1cccc(Nc2ccnc3cc(-c4nccs4)ccc23)c1 | – | -10% | -7 | 98% (active) | inactive | inactive | inactive
5 | COc1ccc(-c2cnc3[nH]cc(-c4ccncc4)c3c2)cc1OC | 97% (active) | 52% (active) | -2 | 98% (active) | inactive | inactive | inactive
6 | CC(C)(NCc1ncc[nH]1)c1nc(-c2ccc(Cl)c(O)c2)c(-c2ccncc2)[nH]1 | 97% (active) | 42% | 3 | 95% (active) | inactive | inactive | inactive
7 | COc1cc(-c2nc(C(C)(C)CN)[nH]c2-c2ccncc2)ccc1Br | 95% (active) | 17% | 1 | 97% (active) | inactive | inactive | inactive
8 | CCn1c(-c2nc(-c3ccnc(N4CCN(C)CC4)c3)cnc2N)nc2cc(S(C)(=O)=O)ccc21 | 76% (active) | 44% | -1 | 101% (active) | inactive | inactive | inactive
9 | COc1ccc(Nc2ncc(C#N)c(Nc3ccccc3C(N)=O)n2)cc1N1CCN(C)CC1 | 97% (active) | 56% (active) | -1 | 93% (active) | – | inactive | inactive
10 | NCCCNc1nc(Nc2cccc(C(N)=O)c2)c2c(=O)[nH]ccc2n1 | 49% | 9% | -3 | 99% (active) | inactive | inactive | –
11 | Cc1cc(Nc2ncc(Cl)c(Nc3ccccc3C(N)=O)n2)n[nH]1 | 96% (active) | 70% (active) | -1 | 98% (active) | – | inactive | inactive
12 | CNC(=O)c1ccccc1Nc1nc(Nc2ccc(N3CCN(C)CC3)nc2)ncc1C | 50% (active) | 75% (active) | 4 | 92% (active) | – | inactive | inactive
13 | O=c1[nH]ccc2nc(N[C@@H]3CCNC3)nc(Nc3cc(Cl)cc(Cl)c3)c12 | 99% (active) | 99% (active) | -2 | 101% (active) | inactive | inactive | –
14 | NS(=O)(=O)c1cccc(Nc2nc(N[C@@H]3CCNC3)nc3cc[nH]c(=O)c23)c1 | 98% (active) | 7% | 0 | 99% (active) | inactive | inactive | –
15 | CCn1c(-c2nonc2N)nc2c(-c3cccc(NC(=O)Nc4cccc(C(F)(F)F)c4)c3)ncc(OCCCN)c21 | 70% (active) | 21% | 2 | 95% (active) | inactive | inactive | –
16 | NC[C@H](CC1CCCCC1)NC(=O)c1ccc(-c2ccnc3[nH]ccc23)s1 | 4% | 39% | 5 | 98% (active) | inactive | inactive | –
17 | NCCNS(=O)(=O)c1ccc(-c2ccnc3[nH]c(-c4ccncc4)cc23)cc1 | 95% (active) | -10% | 3 | 96% (active) | – | inactive | inactive
18 | CCn1c(-c2nonc2N)nc2c(-c3cccc(NC(=O)Nc4ccc(C#N)cc4)c3)ncc(OCCCN)c21 | 80% (active) | 1% | 0 | 85% (active) | inactive | inactive | –
19 | CC(c1cccc(Nc2nccc(-c3c(-c4cccc(NC(=O)c5c(F)cccc5F)c4)nn4ccccc34)n2)c1)S(C)(=O)=O (stereo not given) | 99% (active) | 76% (active) | -6 | 98% (active) | inactive | inactive | –
20 | NS(=O)(=O)CCc1cccc(Nc2nccc(-c3c(-c4cccc(NC(=O)c5c(F)cccc5F)c4)nn4ccccc34)n2)c1 | 97% (active) | 84% (active) | 3 | 98% (active) | inactive | inactive | –
21 | CCn1c(-c2nonc2N)nc2c(-c3cccc(NC(=O)Nc4ccccc4Cl)c3)ncc(OCCCN)c21 | 74% (active) | 2% | -4 | 99% (active) | inactive | inactive | –
